Screens (PubChem)
An excerpt weighted towards active compounds, which were near 1.8% of everything screened.
TRPML1 ag = qHTS for Agonists of the Human Mucolipin Transient Receptor Potential 1 (TRPML1) | TRPML1-expressing cells, Ca2+ dye fluorescence, FDSS | 410,000 compounds, 0.12% hits | activation, % (test concentration not listed) | Mucolipin-1 (Homo sapiens), Q9GZU1; in the data active means activation above about 50%; inconclusive means mostly about 30% to 49%
Target sequence (Q9GZU1 whole entry, looked up): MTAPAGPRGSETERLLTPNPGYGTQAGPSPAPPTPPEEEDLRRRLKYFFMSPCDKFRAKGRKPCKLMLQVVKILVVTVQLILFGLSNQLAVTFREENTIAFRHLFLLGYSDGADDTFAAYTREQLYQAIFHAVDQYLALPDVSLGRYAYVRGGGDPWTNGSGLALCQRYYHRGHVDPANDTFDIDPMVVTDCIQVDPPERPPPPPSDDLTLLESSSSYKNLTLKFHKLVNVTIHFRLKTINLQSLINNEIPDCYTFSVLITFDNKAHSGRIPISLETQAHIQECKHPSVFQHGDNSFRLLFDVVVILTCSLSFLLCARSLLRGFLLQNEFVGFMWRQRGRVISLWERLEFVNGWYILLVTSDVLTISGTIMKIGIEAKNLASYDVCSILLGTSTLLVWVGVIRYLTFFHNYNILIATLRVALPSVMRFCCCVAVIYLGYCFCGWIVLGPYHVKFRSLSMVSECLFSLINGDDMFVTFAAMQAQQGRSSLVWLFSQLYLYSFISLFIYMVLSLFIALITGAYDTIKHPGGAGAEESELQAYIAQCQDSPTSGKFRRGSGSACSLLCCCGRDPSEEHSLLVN
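Kinetic FDSS Ca2+ read in Tet-induced TRPML1-DL cells (ABD Ca8 dye plus quencher, 45-90 min RT loading): baseline, then compound, then 110 s agonist window; EC80 agonist 54-4 at 4uM final added afterwards for a 110 s antagonist window.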
TRPML1 blocker = qHTS for Inhibitors of the Human Mucolipin Transient Receptor Potential 1 (TRPML1); Mucolipin-1 (Homo sapiens), Q9GZU1; TRPML1-inducible cells, Ca2+ dye fluorescence, FDSS; hits give low values; inhibition of EC80 agonist-evoked calcium signal; activity change, negative = inhibition, % (test concentration not listed); 390,000 compounds, 0.02% hits; in the data active means activity change below about -50%; inconclusive means between about -30% and that limit;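 further: stimulus is agonist 54-4 at its EC80 concentration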
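Calcium fluorescence in TRPML1-DL cells induced overnight with Tet: a 110 s read after compound pin addition, then a 110 s antagonist read after challenge with 54-4 at 4 uM final (EC80).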
HEK293 tox = qHTS of GLP-1 Receptor Inverse Agonists: Cytotox Screen. HEK293 cAMP-luciferase reporter cells, luminescence, 24 h. Potency, µM (highest dose often 38.3 µM), most hits filed as inhibitors. 410,000 compounds, 0.13% hits. AID 624418, 2012;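 further: loss of luciferase light is scored as toxicity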
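Quantitative HTS format, 1536 wells, 200 cells/uL seeded. Compounds: 23 nL, 24 h, 37 °C. Detection: luciferase reagent, luminescence at 12 min RT; decreased signal taken as cytotoxic.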
GLP-1R agonist = qHTS of GLP-1 Receptor Agonists; Glucagon-like peptide 1 receptor (Homo sapiens), P43220; HEK293 GLP-1R CRE-luciferase, luminescence, 4-6 h; cells express a hypersensitive GLP-1R form; Potency, µM (top dose mostly 45.6 µM), actives largely listed as activators; 380,000 compounds, 0.007% hits
GLP-1R inv ag = qHTS of GLP-1 Receptor Inverse Agonists (Inhibition Mode); Potency, µM (series often up to 38.3 µM), hits mostly inhibitors; 410,000 compounds, 1.6% hits; Glucagon-like peptide 1 receptor (Homo sapiens), P43220; HEK293 GLP-1R CRE-luciferase, luminescence, 24 h; GLP-1R form is constitutively active; AID 624417, 2012; further: nearly all actives have a fitted effect of over 55% in size
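Assay principle: reduced luminescence from a cAMP-responsive reporter in HEK293 cells co-expressing a constitutively active GLP-1R. Conditions: 24 hr compound incubation, 37 deg C, 5% CO2.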
Numbers stand for hits; – = inactive; ? = inconclusive; · = no result given. Unless noted, the call rests on the fitted dose curve; in most records, active means well fitted curve in the direction sought with a large enough effect; inconclusive means small, poorly fitted or top-dose-only effect, or another doubt; inactive means no such curve, though single readings can be large; an effect the other way counts as inactive or inconclusive.

SMILES | TRPML1 ag | TRPML1 blocker | HEK293 tox | GLP-1R agonist | GLP-1R inv ag
COc1ccc(C(=O)/C(Br)=C/C(=O)O)cc1 | · | · | · | – | ·
Cc1ccccc1OCC(=O)Nc1sc2c(c1C#N)CC(C)(C)NC2(C)C | – | – | – | – | ?
CN(Cc1ccc(F)cc1)S(=O)(=O)c1nnc(NC(=O)c2ccc(F)cc2)s1 | – | – | – | · | –
CN(CCCN(Cc1ccc(Cl)cc1)c1ccc(Br)cn1)C(=S)NCCCc1cnc[nH]1 | – | · | · | · | ·
Cc1cc(C)n(-c2nc(Nc3ccccc3)nc(-n3nc(C)cc3C)n2)n1 | – | – | – | – | –
CC(C)c1cnc2c(c1SCC(=O)c1ccccc1)c(=O)n(C)c(=O)n2C | – | – | – | · | –
CCOc1ccc(C2C(=O)N(C3CCCCCC3)CC(=O)N2CCc2ccc(Cl)cc2)cc1OC (configuration not stated) | – | – | – | · | –
CCOC(=O)C(=NC(C)CC)NNc1ccc(Br)cc1 (configuration not stated) | – | – | – | – | 2.5µM
CCN(Cc1ccccc1)c1ccccc1 | – | – | – | – | –
Cc1ccc(S(=O)(=O)NCc2ccc(C(=O)N3CCN(c4ccccn4)CC3)cc2)cc1 | – | – | – | – | 13µM
CC(C)=C[C@H]1C[C@H](C)[C@H]2CC[C@H](C)c3c(O[C@@H]4OC[C@@H](O)[C@H](O)C4O)c(O)c(C)c1c32 (some centres not stated) | – | – | – | – | 10µM
COc1cc(OC)c(OC)cc1CN(C)C(c1ccccc1)c1nnnn1-c1ccccc1C (configuration not stated) | – | – | – | – | 11.2µM
CCCOc1ccc(/C=N/Nc2cccc([N+](=O)[O-])c2)c(O)c1 | – | – | ? | – | 4.5µM
COc1ccccc1N1CCN(C(=O)c2ccc3c(c2)CCN3S(=O)(=O)c2ccccc2)CC1 | – | – | – | – | 7.9µM
COc1ccc(C(=O)NC(=S)Nc2ccc(CN3CCCCC3)cc2)cc1Cl | – | – | ? | – | 8.91µM
CCCCCCn1c(=O)n2n(c1=O)[C@@H]1CN(S(=O)(=O)c3ccc(C)cc3)C[C@]1(O)[C@@H](OC(=O)NCc1ccccc1)C2 | – | – | – | – | 11.2µM
COc1cc(CN(CC2CCCO2)C(=O)c2ccc(F)cc2)cc(OC)c1OC (configuration not stated) | – | – | – | · | –
CC(C)N(Cc1nc(-c2ccc(Cl)cc2)no1)C(=O)/C=C/c1ccccc1 | – | – | – | – | 11µM
Cc1cc(Nc2cccc(Cl)c2)nc2ccc(NC(=O)Cc3ccc(Cl)cc3)cc12 | – | – | – | – | 5.62µM
CN(C)c1nc(N)nc(-c2cccnc2)n1 | – | – | – | – | –
S=C(Nc1ccccc1)Nc1ccc(OCc2ccc(Cl)cc2Cl)cc1 | – | – | ? | – | ?
CC1=C/C(=N\N=C2\NC(=O)C(CC(=O)Nc3ccccc3F)S2)CC(C)(C)C1 (configuration not stated) | – | – | 11.2µM | – | ?
OC(CNC1CCCC1)COc1ccc(-c2ccccc2)cc1 (configuration not stated) | – | – | – | – | 8.91µM
O=C(NC1CCCC1)C(c1ccncc1)N(Cc1ccccc1)C(=O)Cc1cccs1 (configuration not stated) | – | – | – | – | –
CCN(CCCNC(=O)CN1N=C(c2ccc(C)cc2)CCC1=O)c1ccccc1 | – | – | – | · | –
SMILES | TRPML1 ag | TRPML1 blocker | HEK293 tox | GLP-1R agonist | GLP-1R inv ag
OC(CNCc1ccc(-c2ccccc2)cc1)c1ccccc1 (configuration not stated) | – | – | ? | ? | 10µM
O=C(C1CCN(Cc2cc(Cl)ccc2O)CC1)N1CCN(Cc2ccccc2)CC1 | – | – | – | – | 7.08µM
CCCCCC(=O)Nc1ccccc1N1CCOCC1 | – | – | – | – | –
COC(=O)c1ccc(Cl)cc1NC(=O)N1CCCn2nc(C)cc21 | – | – | – | · | –
C=CCN1C(=O)C2(c3ccccc31)C1CCCC=C1C(C#N)=C(N)C2(C#N)C#N (configuration not stated) | – | – | – | – | 4.47µM
COC(=O)c1cc(NC(=O)c2cc(C(C)(C)C)nn2Cc2ccc(F)cc2)ccc1N1CCOCC1 | – | – | – | – | 3.5µM
Cc1ncc(CO)c2c1Oc1nc(-c3ccc(F)cc3)nc(SCC(=O)N3CCCCC3)c1C2 | – | – | – | · | –
CCCCN(C)C(=O)CSc1nc2ccccc2nc1Cc1ccc(C)cc1 | – | – | – | · | 11.2µM
COc1cccc(CNC(C)(C)CO)c1OCc1ccc(Cl)cc1 | – | – | – | – | 11.2µM
C=CCN1C(=O)/C(=C\c2ccc(Cl)cc2)N=C1SCC(=O)NC1CCCCC1 | – | – | – | – | –
CC(C)(C)NC(=O)NC(=O)CN1CCN(C(c2ccccc2)c2ccccc2)CC1 | – | – | – | – | 5.01µM
CCc1ccc(OCc2ccc(C(=O)O)o2)cc1 | – | – | – | – | 4µM
CC1CCc2nc(N)c(C#N)c(-c3ccncc3)c2C1 (configuration not stated) | – | – | – | – | –
CCSc1ncc(/C=N/Nc2ccc(Cl)cc2)n1C | – | – | – | – | ?
COc1cccc(C(=O)NCC(C)(C)SCc2ccc(F)cc2)c1 | – | – | – | – | 11µM
CC(C)COc1ccc(C(=O)N2CCCCC2CCN2CCCCC2)cc1 (configuration not stated) | – | – | – | · | ?
COc1cc2c(cc1NC(=O)C(c1ccccc1)c1ccccc1)CCCC2 | – | – | – | – | 2.82µM
CN1C(=S)SC(N(O)C(=O)Nc2ccc(Cl)c(Cl)c2)C1(C)C (configuration not stated) | – | – | – | – | 10µM
COc1ccc(C(=O)NC(=S)Nc2ccc(CN3CCOCC3)cc2)cc1Cl | – | – | ? | – | ?
OC(CNc1ccccc1)Cn1ccc2ccccc21 (configuration not stated) | – | – | – | – | 11.2µM
CCC(C(=O)NC(N)=O)c1ccccc1 (configuration not stated) | · | · | · | – | ·
Cc1ccccc1-c1ocnc1C(=O)Nc1ccccc1NC(=O)c1ccccn1 | – | – | ? | – | 3.98µM
CCc1ccccc1NC(=O)C(=O)NCC(c1cccnc1)N1CCN(c2ccccc2F)CC1 (configuration not stated) | – | – | – | · | –
Cc1c(NP(=O)(c2ccc(Br)cc2)c2ccc(Br)cc2)c(=O)n(-c2ccccc2)n1C | – | – | – | – | 11.2µM
NC(=O)c1ccc(-c2ncc(-c3ccccc3)o2)cc1 | – | – | – | – | 5.62µM
O=C(Cn1cc(SCc2ccccc2F)c2ccccc21)N1CCCCCC1 | – | – | – | · | ?
COc1ccc(-c2nc(CSCC(=O)NCCC(C)C)c(C)o2)cc1OC | – | – | – | · | –
Cc1ccccc1Cn1cc(S(=O)(=O)c2ccc(F)cc2)c(=O)c2cc3c(cc21)OCO3 | – | – | – | – | –
